High-throughput results (PubChem BioAssay)
RE007 growth inh = qHTS Assay for Inhibitors of the HIV-1 protein Vpr; S. pombe RE007 Vpr strain, BacTiter-Glo ATP luminescence, 24 h; Potency, µM (doses to about 92.2 µM), for inactives: top-dose activity change, negative = less growth, hits mostly inhibitors; hit rate 0.21% among 360,000; AID 651644, 2012; active = well fitted falling curve with a large enough effect; inconclusive = small, poorly fitted or top-dose-only effect; inactive = no such curve, though single readings can be large or run the other way; note: % is set by controls: 0 for no effect and ±100 for the full control effect; nearly all actives have a fitted effect of over 50% in size
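Fission yeast strain RE007, carrying one chromosomally integrated HIV-1 vpr copy, was seeded at OD 0.01 in PMG+AL medium with 23 nL pinned compound. After 24 h at 30 °C and 99% humidity, viability was read by BacTiter-Glo luminescence.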
Tb PYK inh = qHTS of Trypanosoma Brucei Inhibitors. pyruvate kinase (Trypanosoma brucei), Q57TT1. TbPYK enzyme, Kinase-Glo Plus ATP luminescence, 45 min. Potency, µM (doses to about 76.8 µM), without a hit: top-dose activity, negative = inhibition, actives largely listed as inhibitors. hit rate 0.12% among 410,000. AID 624173, 2012; note: % is set by controls: 0 for no effect and ±100 for the full control effect; nearly all actives have a fitted effect of over 50% in size
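Enzyme and substrate buffer are dispensed first and compound is pin-transferred. ADP at 130 uM final then starts the reaction, which runs 45 min at room temperature. Detection reagent is added for 10 min before luminescence is imaged.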
LmPK inhibitor = qHTS Assay for Inhibitors of Leishmania Mexicana Pyruvate Kinase (LmPK) | hit rate 0.37% among 290,000 | Q27686 | purified LmPK, Kinase-Glo ATP luminescence, 1 h | Potency, µM (top dose mostly 57.5 µM), for the others: at the highest dose activity change, negative = inhibition, usual class: inhibitors; note: % is set by controls: 0 for no effect and ±100 for the full control effect
Target sequence (Q27686 whole entry, looked up): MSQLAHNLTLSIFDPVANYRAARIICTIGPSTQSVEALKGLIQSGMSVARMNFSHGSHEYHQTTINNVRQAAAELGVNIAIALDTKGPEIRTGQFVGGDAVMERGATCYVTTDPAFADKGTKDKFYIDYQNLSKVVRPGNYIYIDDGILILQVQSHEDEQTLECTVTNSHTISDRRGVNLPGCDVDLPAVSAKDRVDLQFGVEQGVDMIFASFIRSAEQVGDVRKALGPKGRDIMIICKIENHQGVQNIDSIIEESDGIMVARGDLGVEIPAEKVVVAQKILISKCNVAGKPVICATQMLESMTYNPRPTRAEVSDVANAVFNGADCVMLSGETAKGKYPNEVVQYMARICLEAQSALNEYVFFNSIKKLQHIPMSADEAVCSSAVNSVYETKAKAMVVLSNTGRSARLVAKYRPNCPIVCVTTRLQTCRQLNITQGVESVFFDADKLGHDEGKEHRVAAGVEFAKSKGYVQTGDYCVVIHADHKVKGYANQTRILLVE
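Pyruvate kinase activity monitored as ATP production (luciferase luminescence). Conditions: 0.1 nM enzyme, 0.5 mM PEP, 0.1 mM ADP, 1 h, RT; normalized against uninhibited and no-enzyme wells.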
SARS PLP yeast = qHTS of Yeast-based Assay for SARS-CoV PLP; S. cerevisiae expressing SARS-CoV PLpro, growth rescue; AID 485353, 2010; hit rate 0.19% among 330,000; Potency, µM (doses to about 32.9 µM), for the others: top-dose activity, positive = growth rescue, usual class: activators; calls by dose curve; note: 0% is about no effect; nearly all actives have a fitted effect of over 55% in size
AMA1 RON2 block = qHTS for Inhibitors of AMA1-RON; Towards Development of Antimalarial Drug Lead: Primary Screen | Plasmodium falciparum AMA1 (3D7) - RON2 peptide interaction | AlphaScreen AMA1-biotinylated RON2 peptide binding | hit rate 0.2% among 360,000 | Potency, µM (top dose mostly 58.2 µM), for the others: at the highest dose activity change, negative = inhibition, actives largely listed as inhibitors;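 note: 0% = vehicle wells and -100% = peptide control; nearly all actives have a fitted effect of over 45% in size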
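AMA1 (3D7) with his tag at 25 nM final met compounds first, then biotinylated RON2 peptide at 25 nM; detection used donor plus acceptor beads, 10 µg/mL apiece, read by AlphaScreen after 30 min at room temperature.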
The depositor's hits bear a star; ? = inconclusive; nt = no result shown; [ ] = another dose, or the depositor's remark. An excerpt weighted towards active compounds, which were near 0.81% of everything screened. Unless noted, calls come from the whole dose curve; as a rule, active = well fitted curve in the direction sought with a large enough effect; inconclusive = small, poorly fitted or top-dose-only effect, or another doubt; inactive = no such curve, though single readings can be large; an effect the other way counts as inactive or inconclusive. Potency is the fitted concentration of half-maximal effect.

SMILES | RE007 growth inh | Tb PYK inh | LmPK inhibitor | SARS PLP yeast | AMA1 RON2 block
NNC(=O)c1nc[nH]c1C(=O)Nc1ccccn1 | 5% | 0% | 0% | 14µM* | ?
Cc1cccc(/C(N)=N/OC(=O)c2ccc(Cl)cc2Cl)c1 | -15% | ? | 7.9µM* | -87% | 0%
CCOC(=O)CSc1c(-c2ccccc2)c2cc(Cl)ccc2[nH]c1=O | 6% | -17% | 0% | 0% | 6%
COc1ccc(C)cc1N(C(=O)c1ccco1)C(C(=O)NC1CCCC1)c1cc(OC)c(OC)c(OC)c1 (configuration not stated) | -13% | -12% | -11% | 1% | 19%
COc1ccc(C(=O)/C(=C/O)N=Nc2ccc(F)cc2)cc1 | -48% | -25% | -2% | -19% | -14%
CCCCCCCC1=Cc2ccccc2C(C(C(C)=O)C(=O)OC)N1C(=O)OC (configuration not stated) | nt | nt | -1%[11.5 µM] | nt | nt
c1ccc(-c2ccc(-c3nc(-c4ccncc4)no3)cc2)cc1 | 13% | -11% | 8% | 10% | 4%
CN=CC1=C(O)c2ccccc2C1=O | -7% | 4% | 1% | -4% | 0%
S=c1sscc1-c1ccccc1 | -15% | -4% | nt | nt | 20µM*
COc1ccc(C2CC(=O)N3CN(c4ccc(C)c(Cl)c4)CSC3=C2C#N)cc1 (configuration not stated) | 0% | 3.2µM* | -14% | 4% | 25%
C[N+]1(C)CCC(OC(=O)CC(O)(c2ccccc2)C2CCCC2)C1 (configuration not stated) | nt | -9% | nt | nt | nt
O=C(c1ccccc1)N1CCN(c2ccc(NCc3ccc4c(c3)OCO4)cc2)CC1 | -26% | -28% | 3% | 2% | 28µM*
CCc1cc(-c2n[nH]c(=S)n2-c2cccc(C)c2)cs1 | 5% | 11µM* | 4.5µM* | -6% | 47%
c1ccc(-c2nc3ccccc3[nH]2)cc1 | -22% | 4% | ? | -19% | 0%
c1nc(SSc2ncnc3nc[nH]c23)c2[nH]cnc2n1 | -1% | 3.5µM* | nt | nt | 32%
O=C1CC(N2CCN(c3ccc(O)cc3)CC2)C(=O)N1c1ccc2c(c1)OCO2 (configuration not stated) | -18% | ? | 1% | -5% | -7%
CSC1=NS(=O)(=O)c2c(C)nn(C)c2S1 | -6% | 2.5µM* | 29% | 1% | 14%
COc1cccc(/C=C2\CCc3ccccc3C2=O)c1 | nt | ? | 16µM* | -5% | 4%
CCCc1ccc(-c2ccc(F)c(N)c2)nc1 | -18% | -2% | 16µM* | 4% | 2%
Cc1oc(=O)c(NC(=O)c2ccccc2)cc1C(N)=O | -5% | 3% | -3% | 0% | 21%
COc1cccc2sc(N(Cc3cccnc3)C(=O)c3ccc4c(c3)OCCO4)nc12 | nt | 3% | nt | nt | nt
Oc1c(Cl)cc(Cl)cc1CN1CCN(Cc2ccccc2)CC1 | 6% | -13% | -2% | -4% | -19%
Nc1ccc(/C=C/C(=O)c2ccco2)cc1 | ? | -4% | -22% | -26% | -6%[2.32 µM]
COc1ccc(N2CSC3=C(C#N)C(c4cccc(OC)c4OC)CC(=O)N3C2)cc1 (configuration not stated) | -8% | 13µM* | 13% | 0% | 43%
Cc1ccc(NS(=O)(=O)c2coc(C(N)=O)c2)cc1F | 10% | 3% | 0% | 3% | 2%
SMILES | RE007 growth inh | Tb PYK inh | LmPK inhibitor | SARS PLP yeast | AMA1 RON2 block
Nc1ccc(O)c2c1C(=O)c1ccccc1C2=O | ? | -21% | -29% | -33% | 7.1µM*
CCOc1ccc(-n2cc(-c3ccc(OC)c(OC)c3)[nH]c2=S)cc1 | 2% | 1.1µM* | ? | -2% | 60%
CCN(CCCNc1cc2c(c(N)c1S(=O)(=O)O)C(=O)c1ccccc1C2=O)c1ccccc1 | ? | -30% | nt | nt | 14µM*
Cc1ccccc1CNC(=O)c1ccc2c(c1)c(C)c(C)n2C | nt | -6%[15.4 µM] | nt | nt | nt
CNC(=O)CSc1nc2nn(-c3ccccc3)c(=O)c-2c2n1CCCCC2 | -7% | 10% | 3% | 5% | 6%
COc1ccc(OC)c(NC(=O)c2nc3ccccc3s2)c1 | -5% | -1% | 1% | 1% | 1%
CCOc1ccccc1CNC(=O)Cn1c(=O)c2cccn2c2ccc(F)cc21 | nt | 1% | nt | nt | nt
CCCCN1C(=O)NC2NC(=O)NC21 (configuration not stated) | 5% | -3% | -4% | 17% | 3.5µM*
COC(=O)c1ccc2nc(-c3cccc(N)c3)cn2c1 | -14% | -15% | 25µM* | -1% | -3%
CCOC(=O)CCc1c(C)nc(SCc2ccc(C(=O)O)cc2)c(C#N)c1C | -1% | -2% | 0% | -9% | 2%
CCC(C(=O)C(C)C(O)C(C)CCc1ccc(C)c(O)c1C(=O)O)C1OC(CC)(C2CC[C@@](O)(CC)C(C)O2)CC1C (some centres not stated) | nt | 3% | nt | nt | nt
CCC(=O)N(CC)C1=C(O)c2ccccc2C(=O)C1=O | ? | ? | 25µM* | -32% | -16%
CCCSc1nn2c(=O)c3ccccc3nc2s1 | ? | 7% | 14µM* | -14% | 1%
O=C(Cc1ccccc1[N+](=O)[O-])OCC(=O)N1CCN(c2ccccc2)CC1 | 10% | 2% | nt | 0% | -24%
CCOC1=C2CN(S(=O)(=O)c3ccc(C)cc3)[C@H](c3cccc4ccccc34)C[C@H]2[C@H]2C(=O)N(c3ccccc3)C(=O)[C@H]2C1 | -2% | -1% | nt | nt | 13%
Cc1cccc(N2C(=O)CC(Sc3nnc(C)s3)C2=O)c1 (configuration not stated) | 35µM* | -12% | 3% | -124% | -1%
N#Cc1ccc(C(=O)NC(=S)NC2CCCCC2)cc1 | -24% | 4% | nt | -6% | 72%
Cc1ccc(-c2nnc(Nc3ccccc3)o2)cc1 | ? | -14% | 14µM* | -6% | -1%
COc1ccccc1/C=C/C=N\N1CCN(Cc2ccccc2Cl)CC1 | -18% | 1% | 1% | -8% | 20µM*
Cc1cc(Cl)ccc1NNC(=O)c1cccs1 | 200% | 4% | 5% | -3% | 20µM*
CCOC(=O)c1ccc(N2C(=O)CC(N3CCC(C#N)(c4ccccc4)CC3)C2=O)cc1 (configuration not stated) | 22µM* | -6% | 6% | -19% | 4%
CCCCN(CC)CCCNC(=O)c1cc2c(=O)[nH]c3ccccc3c2n1C | nt | 1% | nt | nt | nt
